This passage reports growth inhibition results from PubChem BioAssay (NCI).

The nature of experiment [1]: NCI Yeast Anticancer Drug Screen. Data for the rad50 strain (AID 155).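 Further: 0% = growth of vehicle-only cultures of the same strain.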 The conditions noted are these: S. cerevisiae rad50 strain growth inhibition; at 50.0 µM; stronger effect = higher value. In outline: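 Cells are treated with compound, grown, and their growth is then scored against vehicle-only cultures of the same repair-deficient yeast strain.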
Experiment [2] can be described thus: NCI Yeast Anticancer Drug Screen. Data for the mec2-1 strain (AID 157). The conditions noted are these: S. cerevisiae mec2-1 strain, at 50.0 µM, stronger effect = higher value. In outline:
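Yeast mec2-1 mutant treated with compound. Readout: growth inhibition vs vehicle controls.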

Experiment [3] in a line: NCI Yeast Anticancer Drug Screen. Data for the sgs1 mgt1 strain (AID 161).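 Further: 0% = growth of cultures given vehicle only.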 The conditions noted are these: S. cerevisiae sgs1 mgt1 strain, at 50.0 µM, stronger effect = higher value. In outline:
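Genetically altered yeast, compound exposure, growth inhibition relative to vehicle.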

Experiment [4] can be described thus: NCI Yeast Anticancer Drug Screen. Data for the cln2 rad14 strain (AID 165).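 Further: 0% = growth equal to vehicle treated cultures.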 The conditions noted are these: S. cerevisiae cln2 rad14 strain, at 50.0 µM, stronger effect = higher value. A digest of the protocol:
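cln2 rad14 yeast strain; compound exposure; growth inhibition read vs vehicle controls.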

Experiment [5] in a line: NCI Yeast Anticancer Drug Screen. Data for the bub3 strain (AID 167). The conditions noted are these: S. cerevisiae bub3 mutant strain, at 50.0 µM, stronger effect = higher value. In outline: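 Part of a panel of yeast mutants defective in DNA damage repair or cell cycle regulation. Each strain is grown with compound, and inhibition is calculated relative to solvent-treated cultures.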

A short description of experiment [6]: NCI Yeast Anticancer Drug Screen. Data for the mlh1 rad18 strain (AID 175). The conditions noted are these: S. cerevisiae mlh1 rad18 strain growth inhibition; at 50.0 µM; stronger effect = higher value. A digest of the protocol: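 Yeast w/ defined DNA-repair lesions; compound exposure; growth vs vehicle controls → % inhibition.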

The panel holds about 79,000 compounds, 15% with a hit somewhere; the sample as a whole holds those more often. Unmarked numbers belong to inactive results. The source made the active and inactive calls. No stated cut-off is given here; in the data, active means growth inhibition above about 70%; inactive means the rest.

In the case of `O=[N+]([O-])c1cccc(C2CC(c3ccccc3)=NN2c2ccccc2)c1` (stereo not given), the growth inhibition in experiment [1] was 2.9%; in experiment [2], -2.05%; in experiment [3], 0.25%; in experiment [4], -9.4%; in experiment [5], 10.4%; in experiment [6], -7.3%.
Regarding `NC(=O)c1ccccc1[N+](=O)[O-]`, the growth inhibition in experiment [1] is 3.75%; in experiment [2], -7%; in experiment [3], -16.4%; in experiment [4], 6.4%; in experiment [5], -16.1%; in experiment [6], -6.5%.
As for `O=[N+]([O-])c1ccc(/C(=C/c2ccc(Cl)cc2Cl)S(=O)(=O)C(Cl)Cl)o1`, the growth inhibition is 98.3% (active) in experiment [1]; 98.8% (active) in experiment [2]; 99.1% (active) in experiment [3]; 99.1% (active) in experiment [4]; 98.2% (active) in experiment [5]; 98% (active) in experiment [6].
For the compound `CCOC(=O)C1C(C)C2(C#N)C(=N)OC1(C)C2(C#N)C#N` (stereo not given), the growth inhibition in experiment [1] is 21.5%; in experiment [2] it was 19.1%; in experiment [3], -6.6%; in experiment [4] it was 1.5%; in experiment [5], -22.4%; in experiment [6], -12.9%.
On to `NC(=O)NN/C=C(/C=Nc1ccccc1)[N+](=O)[O-]`, for which the growth inhibition in experiment [1] was 17.4%; in experiment [2], 7.35%; in experiment [3], 1.2%; in experiment [4], 5.35%; in experiment [5] it was 6.55%; in experiment [6] it was 0.95%.
`Cc1ccc(-n2c(C)nc3c(c(C)c(C)n3-c3ccccc3)c2=N)cc1`: the growth inhibition in experiment [1] was 4.1%; in experiment [2] it was -0.75%; in experiment [3], 4.75%; in experiment [4], -19%; in experiment [5] it was 15.4%; in experiment [6], 6.65%.
As to `COc1ccc(NC(=O)c2cc3cc(N=Nc4ccc(Br)cc4)ccc3oc2=O)cc1`, the growth inhibition is -30.9% in experiment [1]; 14.4% in experiment [2]; -15.2% in experiment [3]; 0.05% in experiment [4]; -28.5% in experiment [5]; -17.6% in experiment [6].
As to `CCC(C)C(C)O` (stereo not given), the growth inhibition was -7.05% in experiment [1]; -53% in experiment [2]; 2.9% in experiment [3]; 14.5% in experiment [4]; -12.8% in experiment [5]; 0.1% in experiment [6].
Regarding `O=C(Cl)Cc1ccccc1[N+](=O)[O-]`, the growth inhibition was 14.5% in experiment [1]; 14.6% in experiment [2]; 12.4% in experiment [3]; 6.55% in experiment [4]; -20.4% in experiment [5]; 12.9% in experiment [6].
Turning to `C#CCN(Cc1ccc2nc(-c3ccccc3)c(N)nc2c1)c1cc(OC)c(OC)c(OC)c1`, the growth inhibition in experiment [1] is -0.75%; in experiment [2], 5.25%; in experiment [3] it was 31.8%; in experiment [4], 16.1%; in experiment [5], 14.7%; in experiment [6], 30.1%.
Turning to `CCCCCCCCCCCCSCCO`, the growth inhibition was 20.9% in experiment [1]; 10.8% in experiment [2]; 39% in experiment [3]; 31.4% in experiment [4]; 17.1% in experiment [5]; 39% in experiment [6].
Regarding `O=C1NC(=O)C2C3CCC(C3)C12` (stereo not given), the growth inhibition in experiment [1] is 13.6%; in experiment [2], -6.15%; in experiment [3] it was -7.65%; in experiment [4] it was -41.8%; in experiment [5] it was 4.65%; in experiment [6] it was 0.4%.
For `CCOC(=O)c1c[nH]c2ccc3c(nc(C)n3C)c2c1=O`, the growth inhibition was -7.95% in experiment [1]; -1.05% in experiment [2]; -5.2% in experiment [3]; 11.9% in experiment [4]; -21.4% in experiment [5]; -47.5% in experiment [6].
Regarding `CCCc1cc2c3c(c(=O)oc2cc1O)CCCCC3`, the growth inhibition in experiment [1] is -17.9%; in experiment [2], 19.4%; in experiment [3] it was 4.7%; in experiment [4], -22.5%; in experiment [5] it was -9.8%; in experiment [6], -14.3%.
As to `O=C(NC(=S)c1ccccc1)Nc1ccccc1`, the growth inhibition was 2.1% in experiment [1]; 37.5% in experiment [2]; 6.85% in experiment [3]; -8.85% in experiment [4]; 24.4% in experiment [5]; 18.9% in experiment [6].
Turning to `O=C1c2ccccc2C(=O)N1CCn1nc(-c2ccccc2)cc(-c2ccccc2)c1=O`, the growth inhibition in experiment [1] was 1.85%; in experiment [2], -2.35%; in experiment [3] it was -25.5%; in experiment [4] it was 7.9%; in experiment [5], 39%; in experiment [6], -8.6%.
As to `COCC12CCC(OC)C34C5CC6(O)C(OC)CC(OC(C)=O)(C5C6OC(=O)c5ccccc5)C(C(OC)C13)C4N(C)C2` (stereo not given), the growth inhibition is -24.5% in experiment [1]; -23.8% in experiment [2]; -26.5% in experiment [3]; -8.9% in experiment [4]; -1.45% in experiment [5]; -77.5% in experiment [6].
Regarding `CCC1(CC)C(=O)NN(C(=O)c2ccccc2)C1=O`, the growth inhibition was 19.3% in experiment [1]; -20.1% in experiment [2]; 28.4% in experiment [3]; 13.6% in experiment [4]; -4.45% in experiment [5]; -43.4% in experiment [6].
For the compound `CC1(C)CCCCC1/C=C/C(CC(O)(C(F)(F)F)C(F)(F)F)=N\Nc1ccc([N+](=O)[O-])cc1[N+](=O)[O-]` (stereo not given), the growth inhibition is 15.1% in experiment [1]; 9.1% in experiment [2]; 4.65% in experiment [3]; 18.1% in experiment [4]; 16.1% in experiment [5]; 26.6% in experiment [6].
On to `O=S(=O)(O)c1ccc2c(N=Nc3cccc4ccccc34)c(O)c(S(=O)(=O)O)cc2c1`, for which the growth inhibition in experiment [1] was -2.35%; in experiment [2] it was 4.9%; in experiment [3] it was -21.3%; in experiment [4], 41.2%; in experiment [5], -17.8%; in experiment [6], 23.1%.
